The text below walks through data of PubChem BioAssay (Tox21).

Assay [1] can be described thus: qHTS assay to identify small molecule antagonists of the thyroid receptor (TR) signaling pathway - cell viability counter screen (AID 743064). Also: nearly all actives have a fitted effect of over 50% in size. In short, it runs like this: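 Compounds were tested on GH3.TRE-Luc cells in the presence of T3 at 1 nM final. Following 23.5 h at 37 °C, cell viability was quantified by CellTiter-Fluor.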
Background: In qHTS, concentration-response curves come from the screen itself.

Assay [2] has as its system thyroid hormone receptor (rat, GH3 cells). As to the kind of experiment: qHTS assay to identify small molecule agonists of the thyroid receptor (TR) signaling pathway (AID 743066; calls by dose curve).
A short description of assay [3]: qHTS assay to identify small molecule antagonists of the estrogen receptor alpha (ER-alpha) signaling pathway - cell viability counter screen (AID 743074; calls by dose curve;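 also: HEK293 cells carrying ER-alpha-UAS-bla reporter stimulated with 17beta-estradiol; nearly all actives have a fitted effect of over 45% in size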).
Assay [4] is described as follows: qHTS assay to identify small molecule antagonists of the estrogen receptor alpha (ER-alpha) signaling pathway using the BG1 cell line - cell viability counter screen (AID 743081).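 Also: compound given together with 17beta-estradiol as the ER stimulus; series mostly up to about 70 µM; nearly all actives have a fitted effect of over 45% in size.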
The target of assay [5] is Aromatase (Homo sapiens) (UniProt P11511). Put plainly: qHTS assay to identify aromatase inhibitors (AID 743083). Also: nearly all actives have a fitted effect of over 55% in size. Also: potency is read from the fitted curve at half-maximal effect.
Sequence of Aromatase (Homo sapiens) (P11511 whole entry, looked up): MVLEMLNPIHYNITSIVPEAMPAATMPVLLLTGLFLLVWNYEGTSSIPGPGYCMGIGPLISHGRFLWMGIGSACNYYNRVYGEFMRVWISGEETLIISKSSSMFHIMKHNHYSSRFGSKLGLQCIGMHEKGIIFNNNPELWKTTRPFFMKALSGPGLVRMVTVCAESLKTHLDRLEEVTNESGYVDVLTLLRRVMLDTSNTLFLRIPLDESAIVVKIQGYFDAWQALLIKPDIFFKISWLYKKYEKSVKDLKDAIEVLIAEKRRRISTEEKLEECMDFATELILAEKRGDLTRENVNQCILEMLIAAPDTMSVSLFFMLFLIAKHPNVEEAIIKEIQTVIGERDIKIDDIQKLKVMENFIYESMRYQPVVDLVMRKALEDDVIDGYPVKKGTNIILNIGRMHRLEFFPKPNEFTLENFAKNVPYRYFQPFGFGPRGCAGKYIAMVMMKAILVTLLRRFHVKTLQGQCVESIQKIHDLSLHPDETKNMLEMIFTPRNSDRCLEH
The target of assay [6] is Estrogen receptor (Homo sapiens) (UniProt P03372). As to the kind of experiment: qHTS assay to identify small molecule antagonists of the estrogen receptor alpha (ER-alpha) signaling pathway (AID 743069; active = well fitted curve in the direction sought with a large enough effect in the signal ratio in the repeat runs, not every such curve was filed as active; the % refers to the signal ratio). In short, it runs like this: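 Beta-lactamase FRET fluorescence is read after 2 hr at room temperature with LiveBLAzer B/G substrate. Before that, ER-alpha-bla HEK293 cells sit 4 hr after plating, then receive compound plus 17beta-estradiol and incubate 18 hr at 37C.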
Sequence of Estrogen receptor (Homo sapiens) (P03372 whole entry, looked up): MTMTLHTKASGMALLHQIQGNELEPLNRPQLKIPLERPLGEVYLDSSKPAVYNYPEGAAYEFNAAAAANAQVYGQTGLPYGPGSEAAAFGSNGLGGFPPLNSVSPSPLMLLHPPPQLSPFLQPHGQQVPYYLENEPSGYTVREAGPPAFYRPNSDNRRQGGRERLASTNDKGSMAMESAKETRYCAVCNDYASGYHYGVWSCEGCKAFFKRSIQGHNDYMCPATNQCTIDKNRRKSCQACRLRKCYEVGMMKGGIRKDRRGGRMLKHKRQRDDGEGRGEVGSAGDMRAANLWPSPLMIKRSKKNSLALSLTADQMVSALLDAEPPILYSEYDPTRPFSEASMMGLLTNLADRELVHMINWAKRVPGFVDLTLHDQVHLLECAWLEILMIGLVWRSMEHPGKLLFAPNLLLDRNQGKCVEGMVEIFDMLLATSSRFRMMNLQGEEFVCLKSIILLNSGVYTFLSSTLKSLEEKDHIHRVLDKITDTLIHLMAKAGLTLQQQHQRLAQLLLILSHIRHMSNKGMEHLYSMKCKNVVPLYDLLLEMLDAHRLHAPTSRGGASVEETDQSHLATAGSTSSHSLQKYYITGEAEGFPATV

Assay [7] shares this target. Put plainly: qHTS assay to identify small molecule agonists of the estrogen receptor alpha (ER-alpha) signaling pathway (AID 743075; calls by dose curve;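 also: HEK293 GripTite cells with ER-alpha and UAS-driven beta-lactamase reporter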).
The nature of assay [8]: qHTS assay to identify small molecule antagonists of the estrogen receptor alpha (ER-alpha) signaling pathway using the BG1 cell line (AID 743080; calls by dose curve;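 also: BG1 cells stimulated with 17beta-estradiol alongside compound; nearly all actives have a fitted effect of over 25% in size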; also: potency is read from the fitted curve at half-maximal effect). In short, it runs like this:
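Seeding, 24 h rest, compound transfer from DMSO, 17beta-estradiol addition, 21.5 h incubation, CellTiter-Fluor (30 min, 37 C), then ONE-Glo (30 min, room temperature): this sequence was run on BG1-Luc-4E2 reporter cells.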

Assay [9] deals with Estrogen receptor (Homo sapiens) (UniProt P03372). As to the kind of experiment: qHTS assay to identify small molecule agonists of the estrogen receptor alpha (ER-alpha) signaling pathway using the BG1 cell line (AID 743079). Also: nearly all actives have a fitted effect of over 20% in size.

Results filed as inconclusive are left out. A number with no mark means an inactive call. Active and inactive are the calls of the source. Unless noted, calls follow the shape of the dose curve; as a rule, active = well fitted curve in the direction sought with a large enough effect in the repeat runs; inconclusive = weak or mixed curves; inactive = no such curve, though single readings can be large; an effect the other way counts as inactive or inconclusive.

For the compound `CC1(CO)CN(c2ccccc2)NC1=O` (stereo not given), the Potency entry in assay [1] and in [5] was “inactive” in each case. Moreover, the outcome in [2], in assay [3] and in assay [4] was inactive.

Take `O=C(Nc1ccc(Cl)c(Cl)c1)C1CC1`: the Potency result in assay [1] and in assay [5] was “inactive” throughout. Further, the compound was classed as inactive in [2], in assay [6], in assay [7] and in assay [4]. Besides, the Potency in assay [8] was 21.1 µM (active).

On to `OCCC(F)(F)C(F)(F)C(F)(F)C(F)(F)C(F)(F)C(F)(F)C(F)(F)C(F)(F)F`, for which the Potency result in assay [1], in assay [9], in assay [8] and in assay [5] was “inactive” throughout. Also, the compound was classed as inactive in [2], in [3], in assay [7] and in assay [4].

`OC[C@H](Cc1cccc(O)c1)[C@H](CO)Cc1cccc(O)c1`: the Potency entry in assay [1] and in assay [5] was “inactive” each time. The outcome in [2], in assay [3] and in assay [4] was inactive.

In the case of `CC(C)(C)c1cc(CCC(=O)NN)cc(C(C)(C)C)c1O`, the Potency result in [1] and in [5] was “inactive” throughout. Also, the compound was called inactive in assay [2], in assay [3] and in assay [4].

Turning to `CC(=O)Nc1cccc(C)c1`, the Potency result in assay [1], in assay [9], in assay [8] and in [5] was “inactive” throughout. The result in assay [2], in assay [6], in assay [3] and in assay [7] was inactive.

As to `CCCCNc1ccc(C(=O)OCCN(C)C)cc1`, the Potency entry in assay [1] and in assay [5] was “inactive” in each case. Further, the call in assay [2], in [3] and in [4] was inactive.

Regarding `BrCc1cccc(Oc2ccccc2)c1`, the Potency entry in assay [1] and in assay [5] was “inactive” throughout. For the same compound, the result in assay [2], in assay [3] and in [4] was inactive.

Consider `O=S(=O)(O)c1ccc2cc(O)c(S(=O)(=O)O)cc2c1`, for which the Potency result in assay [1], in [9], in assay [8] and in assay [5] was “inactive” in each case. For the same compound, the call in assay [2], in [6], in assay [7] and in [4] was inactive.

Turning to `CCCOC(OCCC)OCCC`, the Potency entry in assay [1] and in [5] was “inactive” throughout. Further, the compound was classed as inactive in [2], in assay [3] and in assay [4].

For `O=S(=O)(O)CCN1CCN(CCO)CC1`, the Potency result in assay [1] and in assay [5] was “inactive” each time. Moreover, the outcome in assay [2], in [3] and in [4] was inactive.

As for `C#CC(C)N(C)C(=O)Nc1ccc(Cl)cc1` (stereo not given), the Potency entry in assay [1] and in assay [5] was “inactive” in each case. For the same compound, the compound was called inactive in assay [2], in assay [3] and in [4].

Turning to `Cc1cc2cc3c(C)cc(=O)oc3c(C)c2o1`, the Potency result in assay [1], in [9] and in assay [5] was “inactive” each time. Also, the outcome in [2], in [3], in assay [7] and in assay [4] was inactive.

In the case of `C[C@H](N)[C@H](O)c1cccc(O)c1`, the Potency entry in [1], in [9], in assay [8] and in assay [5] was “inactive” in each case. The call in assay [6], in assay [3], in assay [7] and in assay [4] was inactive.

With `O=C(OCc1ccccc1)C(=O)OCc1ccccc1`, the Potency result in assay [1], in assay [9], in assay [8] and in [5] was “inactive” throughout. The result in assay [2], in assay [6], in assay [3], in assay [7] and in [4] was inactive.

As to `O=C(NCC(O)CO)c1c(I)c(C(=O)NCC(O)CO)c(I)c(N(CCO)C(=O)CO)c1I` (stereo not given), the Potency entry in assay [1] is “inactive”. Moreover, the result in assay [2], in [3] and in assay [4] was inactive.

On to `CCCCCCCC/C=C\CCCCCCCC(=O)OCCCC`, for which the Potency entry in assay [1], in [9], in assay [8] and in assay [5] was “inactive” each time. The compound was called inactive in [2], in [6], in [3], in [7] and in assay [4].

With `Cc1cccc2nccnc12`, the Potency entry in assay [1], in assay [8] and in [5] was “inactive” in each case. The call in [2], in [6], in assay [3], in [7] and in assay [4] was inactive.

On to `O=C(NCCN1CCOCC1)c1ccc(Cl)cc1`, for which the Potency entry in assay [1] and in assay [5] was “inactive” each time. In addition, the result in [2], in [3] and in [4] was inactive.

As for `CC(C(=O)O)c1ccc2c(c1)CC(=O)c1ccccc1S2` (stereo not given), the Potency entry in [1], in [9], in [8] and in [5] was “inactive” throughout. For the same compound, the call in [2], in [6], in assay [3] and in assay [7] was inactive.

On to `CCOc1cc([N+](=O)[O-])c(OCC)cc1N1CCOCC1`, for which the Potency entry in assay [1], in assay [9] and in assay [8] was “inactive” throughout. Also, the compound was called inactive in [2], in assay [3], in [7] and in assay [4]. Besides, in [5], the Potency was 34.4 µM (active).

For `CC(C)C[C@H](NC(=O)CNC(=O)[C@H](Cc1ccc(O)cc1)NC(=O)[C@H](CO)NC(=O)[C@H](Cc1c[nH]c2ccccc12)NC(=O)[C@H](Cc1cnc[nH]1)NC(=O)[C@@H]1CCC(=O)N1)C(=O)N[C@@H](CCCN=C(N)N)C(=O)N1CCC[C@H]1C(=O)NCC(N)=O` (stereo in doubt), in [1], the Potency result is “inactive”. Besides, the compound was called inactive in assay [2] and in assay [3].
